Screen size: about 310,000 compounds; about 17,000 (5.5%) were called active. A call without a number means that no potency is given here. Roughly 11% stayed inconclusive and do not appear here. Calls follow the shape of the dose curve; as a rule, active = well fitted inhibition curve with a large enough effect; inconclusive = small, poorly fitted or top-dose-only effect, or effect the other way; inactive = no such curve, though single readings can be large or run the other way. Many of the other results were omitted from the sample, so actives are more common in it than they were.

For 107 compounds, Potency and activity change, negative = inhibition results are on record in PubChem BioAssay AID2551 (National Center for Advancing Translational Sciences (NCATS), 2010).
Potency is read from the fitted curve at half-maximal effect.

The target of the experiment is Nuclear receptor ROR-gamma (Mus musculus) (UniProt P51450). Kind of experiment: qHTS for inhibitors of ROR gamma transcriptional activity. Also: nearly all actives have a fitted effect of over 60% in size. The following applies: Drosophila S2 Gal4-RORgamma UAS-luciferase reporter, 20 h; series mostly up to 53.6 µM. Put shortly: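 Schneider cells (Drosophila), stable Gal4 DBD–ROR gamma + UAS-luc; 1 hr cmpd preincubation; Cu2+ induction 700 uM final; 20 hr ambient; luminescence.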
Nuclear receptor ROR-gamma (Mus musculus), sequence (P51450 whole entry, looked up, the tested form may be a part): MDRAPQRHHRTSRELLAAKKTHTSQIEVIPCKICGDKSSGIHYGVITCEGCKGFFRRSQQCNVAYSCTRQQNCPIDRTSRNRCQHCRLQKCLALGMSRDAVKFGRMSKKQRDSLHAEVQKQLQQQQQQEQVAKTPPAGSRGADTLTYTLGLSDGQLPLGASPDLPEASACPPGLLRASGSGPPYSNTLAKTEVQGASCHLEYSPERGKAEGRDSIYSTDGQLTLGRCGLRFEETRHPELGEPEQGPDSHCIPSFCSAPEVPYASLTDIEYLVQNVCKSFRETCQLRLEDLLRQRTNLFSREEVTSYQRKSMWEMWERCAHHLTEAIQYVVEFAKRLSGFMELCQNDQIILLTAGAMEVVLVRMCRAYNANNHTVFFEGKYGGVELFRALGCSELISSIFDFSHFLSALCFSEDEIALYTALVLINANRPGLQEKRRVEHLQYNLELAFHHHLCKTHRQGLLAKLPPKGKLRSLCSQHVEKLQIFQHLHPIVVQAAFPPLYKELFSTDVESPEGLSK
A general note: In qHTS, concentration-response curves come from the screen itself.
Consider `Cc1cccc(OCC(O)Cn2c(N3CCCCC3)nc3c2c(=O)[nH]c(=O)n3C)c1` (configuration not stated), for which the Potency result was “inactive”.

In the case of `COc1ccc(S(=O)(=O)N2CCC(C(=O)N3CCCC3)CC2)cc1C`, the Potency result is “inactive”. The same measure, in the same setting: the same measure for `CCc1ccc(NC(=O)CCNS(=O)(=O)c2cccs2)cc1`: “inactive”; for `COc1ccc(-c2c(C#Cc3ccccc3)c3ccccc3n2C)cc1`: “inactive”; for `CCOC(=O)CSc1nc2ccc(C)cc2n2cnnc12`: “inactive”.

As to `COc1cccc(CNC(=O)C2CCCN(c3ncnc4c3nc3n4CCCCC3)C2)c1` (configuration not stated), the Potency entry is “inactive”.

Consider `CCOc1ccc(-c2n[nH]c(=S)n2/N=C/c2cc3c(cc2[N+](=O)[O-])OCO3)cc1`, for which the activity change, negative = inhibition is -47.7% [at 10 µM] (inactive). For the compound `CCOC(=O)c1ccc(N2C(=O)CC(N(C)Cc3ccccc3)C2=O)cc1` (configuration not stated), the Potency result is “inactive”. On the same count and under the same terms, next, `Cc1ccccc1NC(=O)CCOc1ccccc1`: “inactive”; `CCCCNC(=O)CCn1c(=S)[nH]c2cc3c(cc2c1=O)OCO3`: “inactive”. Take `C/C(=N\NC(=S)NCc1ccccc1)C1CCCCC1`: the Potency is 0.224 µM (active). Same read-out and setting: next, `COc1ccc2nc(Nc3nc(-c4ccncc4)cs3)sc2c1`: “inactive”.

As for `COc1ccccc1C(=O)NNC(=O)c1ccc(NC(=O)c2ccccc2)cc1`, the Potency result was “inactive”. For the compound `COc1ccc(C2CC(c3cccs3)=NN2C(=O)CCC(=O)O)cc1OC` (configuration not stated), the Potency entry is “inactive”. The same measure, in the same setting: next, `CCNC(=O)CCc1nc(-c2ccc(C(C)(C)C)cc2)no1`: 0.0447 µM (active). `COc1ccc(C(=O)NC(=S)NC2CCCCC2)cc1`: the Potency was 2.82 µM (active).

Turning to `CCN(CC)CCn1c(/N=C/c2cc(Br)ccc2O)nc2ccccc21`, the Potency is 3.98 µM (active).

Regarding `COc1cccc(CNC(=O)c2n[nH]c3ccccc23)c1`, the Potency result was “inactive”. Same read-out and setting: next, `CSc1ncc(C(=O)Nc2ccc(C)cc2C)c(C)n1`: “inactive”. As for `Cc1ccc(S(=O)(=O)NCCC(=O)Nc2cccc(S(N)(=O)=O)c2)cc1C`, the Potency entry is “inactive”. Same read-out and setting: next, `CC(=N\NC(=O)c1cc(Br)ccc1O)/C(=N/O)C(=O)Nc1ccccc1`: 7.94 µM (active). Same read-out and setting: next, `C/C=C/C(=O)OCc1csc(CC(=O)Nc2ccccc2C)n1`: “inactive”; `Cc1cccc(CSc2nnc(NC(=O)CSc3nnc(C)s3)s2)c1`: “inactive”; `CC(C)OC(=O)c1ccc(COc2ccc3ccc(=O)oc3c2)o1`: “inactive”. As for `O=C(Nc1ccccc1F)c1ccccc1-c1ccccc1`, the Potency result was “inactive”. The same measure, in the same setting: next, `C/C(=N\NC(=O)c1cc(-c2ccc(O)cc2)nc2ccccc12)c1cccnc1`: “inactive”; `O=C(Cn1nnc(-c2ccccc2)n1)NCc1ccc2c(c1)OCO2`: “inactive”; `COc1cccc(CNC(=O)Cc2csc(Nc3nc(=S)[nH]c4ccccc34)n2)c1`: 6.31 µM (active). Same read-out and setting: next, `Cc1c(OC(C)C(=O)NCC2CCC(C(=O)O)CC2)ccc2c1oc(=O)c1ccccc12` (configuration not stated): “inactive”. Same read-out and setting: the same measure for `COc1ccccc1C(=O)Nc1cccc(C(=O)N2CCOCC2)c1`: “inactive”; for `CCc1ccccc1NC(=S)N(CCN1CCCCCC1)Cc1ccco1`: 17.8 µM (active); for `Cc1cccc(C(=O)Nc2ccc(C(=O)N/N=C/c3cccc(C)n3)cc2)c1`: “inactive”. For `O=[N+]([O-])c1ccccc1/C=N/n1c(COc2ccccc2)n[nH]c1=S`, the Potency entry was “inactive”.

Regarding `N#Cc1cccc(-c2nc3cnc(N4CCNCC4)nc3n(C3CC3)c2=O)c1`, the Potency was 12.6 µM (active). On the same count and under the same terms, the same measure for `CC(=O)N1c2ccc(S(=O)(=O)N3CCC(C(=O)N4CCN(c5ccccc5)CC4)CC3)cc2CC1C` (configuration not stated): “inactive”. As for `O=C(NCc1ccncc1)NC12CC3CC(CC(C3)C1)C2`, the Potency result is “inactive”. Same read-out and setting: next, `COc1ccc(NC(=O)CSc2nncc(=O)n2N)cc1OC`: “inactive”. Still for that read-out and setting: next, `CCCC(O)(CCC)C(=O)NN(C(=O)CCl)c1cccc(C)c1`: 15.8 µM (active); `Cc1noc(C)c1C(=O)OCC(=O)/C=C1\N(C)c2ccccc2C1(C)C`: “inactive”.

Take `COc1ccc(CCNC(=S)NC(=O)/C=C/c2ccc(C)cc2)cc1OC`: the Potency is 3.16 µM (active).

Consider `CCN1N=C(c2ccccc2)CCC1=O`, for which the Potency entry was “inactive”. The same measure, in the same setting: the same measure for `COc1cc(SC)ccc1C(=O)Nc1nc(C)cs1`: 1.26 µM (active).

`Cc1nn(Cc2ccc(C(=O)N3N=C(C(F)F)CC3(O)C(F)F)cc2)c(C)c1[N+](=O)[O-]` (configuration not stated): the Potency was 12.6 µM (active). For the compound `CN(c1ccccc1)S(=O)(=O)c1ccc(C(=O)NCCc2ccccc2)cc1`, the Potency result was “inactive”. On the same count and under the same terms, the same measure for `NS(=O)(=O)c1cccc(NC(=O)CSc2nc3ccccc3n2-c2ccccc2)c1`: “inactive”.

Regarding `COc1ccccc1NC(=S)NC(=O)C(C)C`, the Potency was 5.01 µM (active). Same read-out and setting: next, `CCC1Oc2ccccc2N(CC(=O)NCCCN2CCN(CC)CC2)C1=O` (configuration not stated): “inactive”; `CN(Cc1ccccn1)Cc1nc(-c2ccc(Cl)cc2)no1`: “inactive”; `CC1CCN(Cc2nc(-c3ccc(Cl)cc3)no2)CC1`: “inactive”. In the case of `CCCn1c(=S)[nH]c2ccc(C(F)(F)F)cc21`, the Potency entry was “inactive”. Regarding `COc1ccc(CCNC(=O)C2CCCN2C(=O)Nc2ccccc2)cc1OC` (configuration not stated), the Potency result is “inactive”. On the same count and under the same terms, the same measure for `O=C1CCN(C(=S)NCCc2ccccc2)CC1`: “inactive”; for `Cc1snc(SCc2c(F)cccc2Cl)c1C#N`: “inactive”. Still for that read-out and setting: next, `Cc1cc(NS(=O)(=O)c2ccc(NC(=O)c3cccnc3)cc2)nc(C)n1`: “inactive”. On to `O=C(NCc1ccc(Cl)cc1)NCc1ccc(Cl)cc1`, for which the Potency entry was “inactive”. The same measure, in the same setting: the same measure for `CC(C)=C(NC(=O)c1ccco1)C(=O)NCCc1nc2ccccc2[nH]1`: “inactive”; for `CC(C)CC(=O)NC(=S)NNC(=O)c1cccc([N+](=O)[O-])c1`: 12.6 µM (active); for `Clc1ccc(CSc2nnc(/C=C/c3ccccc3)o2)c(Cl)c1`: “inactive”. On the same count and under the same terms, the same measure for `COc1ccccc1NC(=O)c1cc(N2C(=O)C3C4CCC(C4)C3C2=O)ccc1Cl` (configuration not stated): “inactive”; for `COCCOC(=O)C1=C(C)N=c2s/c(=C\c3cccs3)c(=O)n2C1c1cccs1` (configuration not stated): “inactive”. As for `Cc1ccc(S(=O)(=O)N(CC(O)CN2C(=O)NC(C)(C)C2=O)c2cccc([N+](=O)[O-])c2)cc1` (configuration not stated), the Potency result was “inactive”.

`COc1ccc(CNC(=O)COc2cccnc2[N+](=O)[O-])cc1`: the Potency entry is “inactive”.

With `Cc1ccc(OCc2cc(C(=O)N(C)CCc3ccccc3)no2)cc1C`, the Potency entry was “inactive”. As to `CC(C)c1nnc(NC(=O)CCC(=O)N2CCN(c3cccc(Cl)c3)CC2)s1`, the Potency entry is “inactive”. `CC(=O)Nc1ccc(Nc2ncnc3c2nnn3Cc2ccccc2Cl)cc1`: the Potency result is “inactive”.

`Cc1ccccc1NC(=O)N1CCCC1C(=O)NCc1ccccc1` (configuration not stated): the Potency result is “inactive”. Same read-out and setting: next, `CC1=CC(C)(C)N(C(=O)CSc2nnc(-c3ccccc3)o2)c2ccc(C)cc21`: “inactive”. In the case of `CCOC(=O)COc1cc(O)c2c(=O)cc(-c3ccccc3)oc2c1`, the Potency entry is “inactive”. For `Cc1c(C)c(C)c(S(=O)(=O)NCCc2ccccn2)c(C)c1C`, the Potency entry was “inactive”.

On to `CCOc1ccccc1N=C1NC(=O)CS1`, for which the Potency entry is “inactive”. As to `CCOC(=O)C1=C(C)NC(SC)=NC1c1ccccc1` (configuration not stated), the Potency result was “inactive”. Consider `O=C(c1cc(-c2ccc(Cl)cc2)on1)N1CCN(c2ccccc2)CC1`, for which the Potency entry was “inactive”. For `COc1ccccc1N1CCN(/N=C/c2ccc(O)cc2O)CC1`, the activity change, negative = inhibition is -15.8% [at 1.91 µM] (inactive).

In the case of `CCOCc1nnc(NC(=O)CCS(=O)(=O)Cc2ccccc2)s1`, the Potency entry is “inactive”. On the same count and under the same terms, next, `O=C(CN(c1cc(C(F)(F)F)ccc1Cl)S(=O)(=O)c1ccccc1)NCc1cccnc1`: “inactive”; `C=C(C)COc1ccc(-c2n[nH]c(C)c2-c2ccccc2OC)c(O)c1`: 14.1 µM (active); `CC1CC(C)CN(CCCNC(=O)c2csc3c2CCCCC3)C1` (configuration not stated): “inactive”. Same read-out and setting: next, `Cn1cc([N+](=O)[O-])c(C(=O)Nc2cnn(Cc3ccc(F)cc3)c2)n1`: “inactive”; `COc1ccc2oc(=O)cc(-c3cc4ccccc4o3)c2c1`: “inactive”. With `Cc1ccc(-n2nc3c(=O)n(C(C)C(=O)NCc4ccc5c(c4)OCO5)nc(C)c3c2C)cc1` (configuration not stated), the Potency entry is “inactive”. Same read-out and setting: the same measure for `COc1ccccc1CNc1nc(-c2c(C)noc2C)nc2ccccc12`: “inactive”; for `COc1ccc(-c2cc(=O)oc3cc(OC(C)C(=O)Nc4ccc(CN5CCOCC5)cc4)ccc23)cc1` (configuration not stated): “inactive”; for `COc1cccc(/C=C2/SC(=S)N(CC(=O)NC3C=CS(=O)(=O)C3)C2=O)c1` (configuration not stated): “inactive”. In the case of `O=C(CCNc1n[nH]c(=O)[nH]c1=O)N/N=C\c1ccc(Br)cc1`, the Potency result is “inactive”.

As to `COc1ccc2c(-c3ccccc3)cc(SCC(=O)N(C)C3CCS(=O)(=O)C3)nc2c1` (configuration not stated), the Potency was 10 µM (active). `CCOc1cc(C)c(S(=O)(=O)NCc2ccccn2)cc1C`: the activity change, negative = inhibition was -29.6% [at 1.91 µM] (inactive). In the case of `CC1=NN(C(N)=S)C(=O)C1N=Nc1cc(Cl)ccc1Cl` (configuration not stated), the Potency was 1.41 µM (active). On to `Cc1ccccc1-c1nc(CS(=O)(=O)CC(=O)NC(C)c2ccccc2)c(C)o1` (configuration not stated), for which the Potency result is “inactive”. The same measure, in the same setting: the same measure for `CC1(C)Cc2c(sc(NC(=O)C(=O)NCC3CCCO3)c2C(=O)O)CO1` (configuration not stated): “inactive”. As for `O=C(NCc1cccc(C(F)(F)F)c1)c1cccc(S(=O)(=O)N2CCN(Cc3ccccc3)CC2)c1`, the Potency entry is “inactive”.

Take `CN1CCN(C(=O)c2ccccc2NC(=O)COc2ccccc2Cl)CC1`: the Potency entry is “inactive”.

In the case of `O=C(Cc1ccccc1)N1N=C(c2ccncc2)CC1(O)C(F)(F)F` (configuration not stated), the Potency was 7.08 µM (active). In the case of `Cc1cccc(C(=O)N2CCCC(Nc3ccc(C(C)C)cc3)C2)n1` (configuration not stated), the Potency entry is “inactive”. On the same count and under the same terms, next, `CC(=O)NCC(=O)N1CCCC(C(=O)c2ccc3c4c(cccc24)CC3)C1` (configuration not stated): “inactive”. Regarding `CC(=O)N1CCN(CC(c2ccccc2)c2ccccc2)CC1`, the Potency entry is “inactive”. On the same count and under the same terms, next, `O=S(=O)(Nc1ccccc1Cl)c1cccc2nsnc12`: “inactive”. Same read-out and setting: next, `O=C(Nc1ccc2oc(-c3ccccc3F)nc2c1)c1ccco1`: “inactive”. The same measure, in the same setting: next, `CC1=C(C(=O)OC2CCCCC2)C(c2ccccc2F)NC(=O)N1` (configuration not stated): “inactive”; `COc1cc2c(cc1OC)CN(C(=O)c1cc(S(=O)(=O)N3CCCCC3)ccc1Cl)CC2`: “inactive”. For `CCn1cc(CCC(=O)NCc2ccc(F)cc2)c2ccccc21`, the Potency entry is “inactive”. Same read-out and setting: the same measure for `C=C(C)CNC(=S)/N=c1\scc(C)n1CC`: 7.94 µM (active); for `CC1CCCC(C)N1CCCNC(=O)c1cc2c(=O)n(C)c3ccccc3c2n1C` (configuration not stated): “inactive”; for `Cc1cc(F)ccc1N1CCC(N2CCN(C)C(CCO)C2)CC1` (configuration not stated): “inactive”. For `O=C(CN1CCN(Cc2ccccc2)CC1)Nc1ccc(F)c(F)c1`, the Potency result is “inactive”. Same read-out and setting: next, `O=C(/C=C/c1ccc(F)cc1)NC(=S)NNC(=O)c1cccnc1`: 11.2 µM (active). Still for that read-out and setting: next, `C=CCn1c(SCC(=O)NC)nnc1C12CC3CC(CC(C3)C1)C2`: “inactive”; `Cc1cccc(N2CCN(c3ccc(NC(=O)/C=C\C(=O)O)cc3)CC2)c1`: “inactive”.
